Assay outcomes as filed in PubChem.
Only some compounds are listed: those with a hit (about 1.3% of all), similar ones and a draw of the others.
MazF activator – activators of E. coli MazEF toxin-antitoxin RNase, primary screen, biochemical, fluorescence, uHTS | Endoribonuclease toxin MazF (Escherichia coli (strain K12)), P0AE70 | hit rate 0.32% among 350,000 | activation, % at 20 µM | FAM/BHQ RNA-DNA oligo cleavage fluorescence, 5 h; in the data active = activation above about 50%
Target sequence (P0AE70 whole entry, looked up): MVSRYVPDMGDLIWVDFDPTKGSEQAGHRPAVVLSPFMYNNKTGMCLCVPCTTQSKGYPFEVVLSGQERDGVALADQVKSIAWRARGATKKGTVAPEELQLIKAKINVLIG
RN4220 kill – growth inhibition of S. aureus RN4220, primary screen, OD600; 16 h; inhibition, % (test concentration not listed); hit rate 0.33% among 330,000; in the data active = inhibition above about 85%;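 note: plate controls were untreated cells for no effect and reference antibiotic for full effect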
Mtb bLac sens – beta-lactam sensitization of Mtb H37Rv, H37Rv. inhibition, % at 25 µM. M. tuberculosis H37Rv growth with meropenem, percent inhibition. hit rate 0.27% among 330,000; call rule not given here;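 note: growth measured after seven days incubation then overnight dye step; 0% = bacteria only wells and 100% = bacteria with antibiotic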
Sa ugtP lethal – growth inhibition of ugtP-null S. aureus, primary screen, RN4220 ugtP deletion, OD600 | 16 h | AID 1259309, 2017 | growth inhibition, % (concentration not given with the values) | hit rate 0.54% among 330,000; in the data active = growth inhibition above about 68%;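 note: plate controls were untreated wells for no effect and antibiotic for full effect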
SARS 3CLpro inh – SARS-CoV 3CLpro protease inhibitors, primary screen, biochemical, quenched FRET; inhibition, % at 6 µM; AID 1706, 2009; recombinant SARS-CoV 3CLpro, quenched FRET peptide cleavage; hit rate 0.14% among 290,000; in the data active = inhibition above about 12%
CCHF vOTU inh-1 – CCHFV vOTU protease inhibitors, primary screen, biochemical, Pep-AMC substrate, fluorescence; Crimean-Congo hemorrhagic fever virus L polyprotein viral ovarian tumor (vOTU) protease …; inhibition, % at 11.5 µM; hit rate 0.55% among 370,000; AID 651958, 2012; note: 0% = vehicle wells with enzyme and 100% = no enzyme wells
CCHF vOTU inh-2 – CCHFV vOTU protease inhibitors, confirmation, biochemical, Pep-AMC substrate, fluorescence; shares compounds with CCHF vOTU inh-1; Recombinant CCHFV vOTU; inhibition, % at 11.5 µM; hit rate 17% among 1,900
Active calls of the source: *; ? = inconclusive; / = no result given. Cut-off read from the data, not from the text of the source, unless noted: active = inhibition above about 30%; inactive = the rest.

SMILES	MazF activator	RN4220 kill	Mtb bLac sens	Sa ugtP lethal	SARS 3CLpro inh	CCHF vOTU inh-1	CCHF vOTU inh-2
COc1ccc(/C=C2\SC(=O)N(CCNC(=O)C3=COCCO3)C2=O)cc1	1	0	-7	0	/	36*	-6
O=c1cc(-c2ccccc2)nc(SCc2ccccc2)[nH]1	3	2	-1	-14	2	2	/
CCOC(=O)N(C)c1c(CC)nc2c(OCCC3CCCCC3)cccn12	/	/	/	/	/	30*	6
CC1COC(=O)C(Cc2ccc(F)cc2)CCC=CCC(CC(=O)N(CCO)Cc2ccccc2)C(=O)N1 (configuration not stated)	/	6	/	-9	/	/	/
COc1cc(/C=N/NC(=O)c2cc(-c3c(C)nn(-c4ccccc4)c3C)n[nH]2)ccc1O	8	/	94	/	1	9	/
C#Cc1ccc(C2C=C(C(=O)NC3CC3)OC(OCC)C2CCCO)cc1 (configuration not stated)	/	-1	/	2	/	/	/
NS(=O)(=O)c1ccc(NC(=O)COC(=O)c2ccc([N+](=O)[O-])s2)cc1	11	76	-3	51	-1	74*	63*
O=C(O)c1cccc(Cn2c(Cl)c(C=NNC(=O)c3ccco3)sc2=O)c1	/	3	/	7	/	/	/
C[n+]1cccc2cccc([O-])c21	-4	5	/	5	8	58*	96*
O=C(Oc1ccc2c(c1)OCO2)c1cc2c(s1)CCC2	-2	11	99	27	-3	46*	-9
COc1cc(C(=O)NN=Cc2ccc(OC(=O)c3ccccc3Cl)c(OC)c2)ccc1O	/	4	/	5	/	/	/
O=C(NC(=S)Nc1ccccc1N1CCCC1)c1cccs1	-14	-1	58	-4	-4	37*	38*
Cc1ccc([C@H]2C(C(=O)O)=CC[C@@H](c3ccc(Cl)c(Cl)c3)N2S(=O)(=O)c2ccc(C)cc2)cc1	-1	40	6	53	/	40*	11
O=C(COC(=O)c1ccc([N+](=O)[O-])s1)NCCc1ccccc1	0	8	93	4	/	/	/
NC1=NCC(c2ccccc2)N1CCc1cc(C(F)(F)F)cc(C(F)(F)F)c1 (configuration not stated)	/	-12	/	-3	/	/	/
Cc1ccccc1SCC(=O)NNC(=O)c1ccccc1O	1	5	9	-2	-3	39*	-12
CC(=O)Oc1ccc(C(=O)O)cc1OC(C)=O	-18	-1	6	-4	3	13	/
Cn1ccc2c(N3CCCC3)cc3c(c21)C1CCC3O1 (configuration not stated)	/	/	/	/	/	38*	-14
COC(=O)c1cc(NS(=O)(=O)c2ccc(N3CCCCC3)c([N+](=O)[O-])c2)cc(C(=O)OC)c1	-9	7	2	1	5	9	/
C=CCN(CC=C)C(=S)Nc1ccc2nsnc2c1	4	5	1	-5	6	51*	87*
CC1=CC(=NNC(=O)c2cccs2)CC(C)(C)C1	/	5	/	-2	/	/	/
CC1([N+](=O)[O-])COP(=O)(Nc2cccc(Cl)c2)OC1 (configuration not stated)	8	/	/	/	/	38*	-18
Cc1cccc2c(=O)c(-c3ccc(Cl)cc3)c(NC(=O)c3ccco3)oc12	8	-1	74	-5	4	30*	-6
O=C(COc1ccc(C=NNC(=O)c2ccccc2O)cc1)Nc1ccccc1	/	-1	/	6	/	/	/
Nc1cc(S(=O)(=O)O)cc([N+](=O)[O-])c1O	8	6	4	-7	3	31*	9
SMILES	MazF activator	RN4220 kill	Mtb bLac sens	Sa ugtP lethal	SARS 3CLpro inh	CCHF vOTU inh-1	CCHF vOTU inh-2
O=C1C(=O)c2ccccc2C(O)=C1c1ccccc1F	9	12	3	7	-2	-6	/
O=C(NCc1ccc2c(c1)OCO2)c1ccc(Br)cc1	4	0	3	3	7	-7	/
COc1ccc(Cl)cc1NC(=O)CC(C)=NNC(=O)CCc1ccccc1	/	6	/	6	/	/	/
CCC(CC)NC(=O)CON=Cc1ccccc1OC(F)F	/	1	/	-2	/	/	/
COC(=O)[C@]12C[C@H](CC(=O)NCc3ccc(C)o3)C(=O)N(Cc3ccco3)C1=C[C@H](C(C)C)O[C@@H]2C1CC1	/	/	/	/	/	3	/
CCCNS(=O)(=O)c1ccc(Oc2ncc(C(F)(F)F)cc2Cl)cc1	-10	-4	1	-14	2	31*	-2
COC(=O)N/N=C1/C/C(=N\NC(=O)OC)c2ccccc21	2	/	6	/	-4	89*	72*
CSc1ccc(C2C(C#N)=C(N)Oc3c2ccc(=O)c2c(C)oc(C)c32)cc1 (configuration not stated)	42	8	?	2	-2	14	/
COc1ccc(OC)c(C2C3CN(C(C)C)CC=C3C(C#N)=C(N)C2(C#N)C#N)c1 (configuration not stated)	8	3	-10	0	-4	4	/
O=C(NN=Cc1coc2ccccc2c1=O)c1cc2ccccc2o1	/	5	/	6	/	/	/
CCCCn1c(NS(=O)(=O)c2ccccc2)c(S(=O)(=O)c2ccc(C)cc2)c2nc3ccccc3nc21	4	4	-1	-25	-2	108*	51*
COc1cc(/C=C2/C(=O)N(c3ccc(C(=O)O)cc3)N=C2C)cc(OC)c1O	-215	1	5	3	-4	67*	-14
O=C1c2ccccc2C(=O)c2[nH]c(=O)[nH]c21	-1	44	100	23	-1	79*	75*
Cc1ccc(/C=C2\SC(=S)N(NS(=O)(=O)c3ccc(C)cc3)C2=O)cc1	5	62	10	38	9	-2	/
C=CC[C@@H](CC(=O)N[C@@H](CO)Cc1ccccc1)C(=O)N[C@H](COC(=O)[C@@H](CC=C)CC(=O)OC(C)(C)C)Cc1ccccc1	3	3	-2	-11	/	39*	-6
COc1ccc(C(=O)NN=C(C)c2cccc(NC(=O)C(F)(F)F)c2)cc1	/	5	/	-7	/	/	/
CN(C)c1ncc(C2=C(Cl)C(=O)C(N3CCCC3)=C(Cl)C2=O)s1	10	19	11	27	6	62*	49*
Nc1nc(-c2ccccc2)nc2sc3c(c12)CCCC3	5	-8	7	4	5	30*	-17
